Targets with a hit are over-represented here; the source holds about 8,800 in all. About 0.5% of all pairs of compound and target were hits.

UniProt Q969R2, sequence (Q969R2 whole entry, looked up): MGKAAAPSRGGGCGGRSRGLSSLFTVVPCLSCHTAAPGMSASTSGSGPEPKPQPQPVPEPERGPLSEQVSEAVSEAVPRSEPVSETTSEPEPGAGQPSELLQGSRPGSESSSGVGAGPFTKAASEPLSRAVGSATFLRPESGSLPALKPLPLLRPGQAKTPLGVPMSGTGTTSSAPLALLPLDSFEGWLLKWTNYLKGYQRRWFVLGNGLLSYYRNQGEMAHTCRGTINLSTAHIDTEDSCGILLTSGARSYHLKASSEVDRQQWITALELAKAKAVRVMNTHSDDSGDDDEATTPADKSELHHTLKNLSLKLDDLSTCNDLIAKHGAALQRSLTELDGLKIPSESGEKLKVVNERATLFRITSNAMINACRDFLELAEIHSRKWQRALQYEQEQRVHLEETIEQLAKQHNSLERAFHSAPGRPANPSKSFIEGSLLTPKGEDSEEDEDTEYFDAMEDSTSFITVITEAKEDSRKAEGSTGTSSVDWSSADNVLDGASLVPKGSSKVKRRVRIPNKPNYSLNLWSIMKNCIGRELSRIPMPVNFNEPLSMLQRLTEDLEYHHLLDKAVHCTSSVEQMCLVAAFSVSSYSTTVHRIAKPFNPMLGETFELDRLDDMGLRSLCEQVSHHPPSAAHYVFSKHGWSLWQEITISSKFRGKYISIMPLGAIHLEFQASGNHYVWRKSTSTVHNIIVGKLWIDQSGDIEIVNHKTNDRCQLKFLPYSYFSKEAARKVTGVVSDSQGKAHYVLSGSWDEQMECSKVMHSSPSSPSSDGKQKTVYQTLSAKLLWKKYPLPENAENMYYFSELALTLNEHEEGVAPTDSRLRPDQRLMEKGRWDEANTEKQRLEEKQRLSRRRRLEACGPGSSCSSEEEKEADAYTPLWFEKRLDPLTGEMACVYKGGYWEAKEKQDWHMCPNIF
UniProt Q9NZJ9, sequence (Q9NZJ9 whole entry, looked up): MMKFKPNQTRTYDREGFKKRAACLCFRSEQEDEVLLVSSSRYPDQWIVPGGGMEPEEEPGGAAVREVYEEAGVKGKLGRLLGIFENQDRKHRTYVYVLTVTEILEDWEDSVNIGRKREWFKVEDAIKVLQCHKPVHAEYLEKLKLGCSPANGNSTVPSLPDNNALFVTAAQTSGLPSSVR
UniProt Q8TDX7, sequence (Q8TDX7 whole entry, looked up): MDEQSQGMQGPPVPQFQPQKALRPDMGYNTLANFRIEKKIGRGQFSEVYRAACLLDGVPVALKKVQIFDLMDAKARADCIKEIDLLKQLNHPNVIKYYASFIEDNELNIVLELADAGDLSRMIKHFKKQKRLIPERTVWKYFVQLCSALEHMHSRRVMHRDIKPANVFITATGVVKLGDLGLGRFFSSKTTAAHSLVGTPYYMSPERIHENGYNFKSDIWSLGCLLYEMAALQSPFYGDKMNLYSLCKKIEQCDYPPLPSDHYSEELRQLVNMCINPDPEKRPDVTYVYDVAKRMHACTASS
UniProt Q8N1F7, sequence (Q8N1F7 whole entry, looked up): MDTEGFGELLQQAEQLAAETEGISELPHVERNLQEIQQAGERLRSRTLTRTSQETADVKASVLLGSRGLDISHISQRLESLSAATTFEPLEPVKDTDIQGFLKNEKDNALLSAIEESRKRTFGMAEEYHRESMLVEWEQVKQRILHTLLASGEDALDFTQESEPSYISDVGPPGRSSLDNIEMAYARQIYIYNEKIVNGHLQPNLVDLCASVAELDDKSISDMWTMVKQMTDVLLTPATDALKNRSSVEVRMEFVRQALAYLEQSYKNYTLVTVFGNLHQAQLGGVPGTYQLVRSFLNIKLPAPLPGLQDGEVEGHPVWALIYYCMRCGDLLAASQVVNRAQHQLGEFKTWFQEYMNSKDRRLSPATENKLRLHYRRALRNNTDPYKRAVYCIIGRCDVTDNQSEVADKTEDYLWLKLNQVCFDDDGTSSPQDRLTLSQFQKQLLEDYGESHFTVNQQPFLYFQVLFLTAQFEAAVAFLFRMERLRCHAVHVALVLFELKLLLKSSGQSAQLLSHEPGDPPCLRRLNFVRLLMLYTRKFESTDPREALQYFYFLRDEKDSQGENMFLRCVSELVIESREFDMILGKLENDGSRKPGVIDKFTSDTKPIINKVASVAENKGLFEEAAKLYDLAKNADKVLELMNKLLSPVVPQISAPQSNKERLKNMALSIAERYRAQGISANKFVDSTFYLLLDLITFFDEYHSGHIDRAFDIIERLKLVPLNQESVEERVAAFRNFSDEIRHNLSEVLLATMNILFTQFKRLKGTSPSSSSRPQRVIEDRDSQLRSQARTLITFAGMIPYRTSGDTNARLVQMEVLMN
UniProt Q5SRE5, sequence (Q5SRE5 whole entry, looked up): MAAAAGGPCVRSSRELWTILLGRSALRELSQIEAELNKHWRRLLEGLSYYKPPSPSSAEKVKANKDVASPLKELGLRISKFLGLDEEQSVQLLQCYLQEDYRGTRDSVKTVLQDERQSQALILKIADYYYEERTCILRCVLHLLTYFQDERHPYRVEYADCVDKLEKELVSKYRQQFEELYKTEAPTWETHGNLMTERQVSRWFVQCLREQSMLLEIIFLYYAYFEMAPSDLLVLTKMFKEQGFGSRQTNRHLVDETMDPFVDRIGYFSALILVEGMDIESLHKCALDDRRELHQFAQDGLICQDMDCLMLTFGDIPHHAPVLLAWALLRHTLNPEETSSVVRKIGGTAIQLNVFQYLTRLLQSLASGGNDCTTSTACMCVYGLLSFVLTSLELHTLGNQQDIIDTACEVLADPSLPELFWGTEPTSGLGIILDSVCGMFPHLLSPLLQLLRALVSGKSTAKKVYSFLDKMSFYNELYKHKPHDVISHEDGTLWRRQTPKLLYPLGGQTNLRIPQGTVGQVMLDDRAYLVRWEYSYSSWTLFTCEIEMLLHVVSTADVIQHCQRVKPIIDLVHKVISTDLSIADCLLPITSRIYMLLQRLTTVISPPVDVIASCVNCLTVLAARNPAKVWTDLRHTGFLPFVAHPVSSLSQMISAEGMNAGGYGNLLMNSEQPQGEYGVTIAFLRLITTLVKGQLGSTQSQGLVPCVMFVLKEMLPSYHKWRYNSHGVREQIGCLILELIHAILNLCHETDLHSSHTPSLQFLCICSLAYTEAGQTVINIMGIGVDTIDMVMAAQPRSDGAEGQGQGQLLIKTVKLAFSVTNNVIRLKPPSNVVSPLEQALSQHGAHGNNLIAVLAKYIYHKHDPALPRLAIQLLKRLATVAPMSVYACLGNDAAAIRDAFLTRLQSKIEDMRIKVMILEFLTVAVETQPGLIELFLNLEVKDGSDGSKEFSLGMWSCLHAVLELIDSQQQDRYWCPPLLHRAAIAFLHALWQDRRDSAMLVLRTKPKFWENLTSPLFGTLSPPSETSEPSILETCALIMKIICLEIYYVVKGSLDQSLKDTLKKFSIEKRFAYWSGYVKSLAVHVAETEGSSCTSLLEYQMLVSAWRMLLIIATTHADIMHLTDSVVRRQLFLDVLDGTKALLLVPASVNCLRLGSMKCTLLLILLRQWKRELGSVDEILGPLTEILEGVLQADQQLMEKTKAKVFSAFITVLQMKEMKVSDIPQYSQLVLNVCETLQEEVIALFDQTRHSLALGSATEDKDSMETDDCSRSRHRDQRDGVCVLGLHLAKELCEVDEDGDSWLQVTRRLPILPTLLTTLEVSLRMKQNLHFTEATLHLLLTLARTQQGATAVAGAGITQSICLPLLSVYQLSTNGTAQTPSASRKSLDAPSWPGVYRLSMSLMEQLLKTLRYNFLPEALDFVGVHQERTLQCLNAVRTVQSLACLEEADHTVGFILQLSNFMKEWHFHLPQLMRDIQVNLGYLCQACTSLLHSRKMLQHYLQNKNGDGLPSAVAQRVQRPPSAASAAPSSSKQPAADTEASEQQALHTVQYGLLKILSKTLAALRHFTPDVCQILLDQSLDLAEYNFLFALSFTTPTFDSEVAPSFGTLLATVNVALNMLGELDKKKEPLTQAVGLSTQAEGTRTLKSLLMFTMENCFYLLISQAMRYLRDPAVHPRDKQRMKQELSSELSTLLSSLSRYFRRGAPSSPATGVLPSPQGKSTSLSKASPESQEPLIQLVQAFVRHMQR
UniProt P30419, sequence (P30419 whole entry, looked up): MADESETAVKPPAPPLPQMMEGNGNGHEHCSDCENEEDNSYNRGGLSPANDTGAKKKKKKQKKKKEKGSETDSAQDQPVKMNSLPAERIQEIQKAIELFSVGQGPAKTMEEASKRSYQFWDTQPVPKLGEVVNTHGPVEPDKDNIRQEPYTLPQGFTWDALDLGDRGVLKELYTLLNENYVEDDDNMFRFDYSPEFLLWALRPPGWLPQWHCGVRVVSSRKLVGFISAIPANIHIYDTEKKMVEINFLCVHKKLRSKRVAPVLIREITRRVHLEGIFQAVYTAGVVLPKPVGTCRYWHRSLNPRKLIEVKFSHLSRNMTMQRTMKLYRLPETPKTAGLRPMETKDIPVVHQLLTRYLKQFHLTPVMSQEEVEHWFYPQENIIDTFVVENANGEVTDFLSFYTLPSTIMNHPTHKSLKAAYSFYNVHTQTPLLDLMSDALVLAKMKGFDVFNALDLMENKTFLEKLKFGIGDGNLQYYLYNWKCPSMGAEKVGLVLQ
UniProt Q8IXH7, sequence (Q8IXH7 whole entry, looked up): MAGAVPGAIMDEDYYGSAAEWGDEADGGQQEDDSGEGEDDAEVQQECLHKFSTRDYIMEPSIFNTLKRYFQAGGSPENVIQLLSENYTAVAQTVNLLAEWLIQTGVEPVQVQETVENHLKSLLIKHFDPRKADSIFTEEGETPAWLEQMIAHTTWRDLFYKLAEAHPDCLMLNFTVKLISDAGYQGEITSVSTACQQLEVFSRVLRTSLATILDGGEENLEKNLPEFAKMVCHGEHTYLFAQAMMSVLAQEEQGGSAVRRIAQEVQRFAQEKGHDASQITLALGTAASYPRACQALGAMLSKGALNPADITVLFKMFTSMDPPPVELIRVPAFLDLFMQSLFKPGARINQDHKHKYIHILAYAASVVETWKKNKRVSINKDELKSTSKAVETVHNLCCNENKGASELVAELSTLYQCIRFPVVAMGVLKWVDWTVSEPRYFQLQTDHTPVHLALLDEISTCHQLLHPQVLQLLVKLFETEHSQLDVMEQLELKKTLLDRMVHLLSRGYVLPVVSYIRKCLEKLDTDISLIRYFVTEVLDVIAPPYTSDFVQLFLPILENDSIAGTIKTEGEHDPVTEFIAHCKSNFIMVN

Compound in one assay: CC1=C(C2=C(C=C1)C(=O)C3=CC=CC=C3N2CCCN)C
Briefly: log2 fold change, soluble protein after heating vs DMSO (PISA); higher = thermal stabilisation; K562 lysate, 10 uM; active = over 0.2 and 3.5 SD of the protein, either way, in both replicates (recomputed). An outline of the steps:
(§1)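 Log-two fold change in thermal stability relative to solvent controls is reported from duplicates. For each sample, crude K562 extract from dounce-homogenised pellets in PBS pH 7.4 with 1 mM MgCl2, at 1 mg/mL protein, was treated with 10 μM compound for 30 min. Aliquots heated for 3 min across 48°C-58°C were pooled, brought to 0.5% NP-40 at 4°C and cleared at 21,000xg for 90 min. The supernatant was quantified by TMTpro 16plex LC-MS/MS with channel sums equalised.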
As for NUP93 (UniProt Q8N1F7), the log2 fold change is 0.019 (inactive).
As for PANK4 (UniProt Q9NVE7), the log2 fold change is -0.024 (inactive).
In the case of NIPSNAP3A (UniProt Q9UFN0), the log2 fold change was -0.021 (inactive).
On to OSBP2 (UniProt Q969R2), for which the log2 fold change was 0.023 (inactive).
MTCH2 (UniProt Q9Y6C9): the log2 fold change is -0.011 (inactive).
Still for that read-out and setting: the figure for NUP160 (UniProt Q12769) is 0.005 (inactive).
Turning to NEK7 (UniProt Q8TDX7), the log2 fold change is -0.048 (inactive).
Take NLRP2 (UniProt Q9NX02): the log2 fold change is 0.009 (inactive).
Turning to NUMB (UniProt P49757), the log2 fold change was -0.015 (inactive).
Same read-out and setting: with NEK9 (UniProt Q8TD19) the figure was -0.01 (inactive).
Still for that read-out and setting: with MSH6 (UniProt P52701) the figure was -0.01 (inactive); with NIFK (UniProt Q9BYG3), -0.035 (inactive).
Same read-out and setting: the figure for OGFOD2 (UniProt Q6N063) is 0.025 (inactive); for NFATC1 (UniProt O95644) it is -0.047 (inactive); for NFIC (UniProt P08651) it is -0.044 (inactive).
OARD1 (UniProt Q9Y530): the log2 fold change is -0.046 (inactive).
As to NOB1 (UniProt Q9ULX3), the log2 fold change was -0.046 (inactive).
NARS2 (UniProt Q96I59): the log2 fold change was -0.024 (inactive).
For NUP188 (UniProt Q5SRE5), the log2 fold change was 0.035 (inactive).
With NFKBIE (UniProt O00221), the log2 fold change is -0.044 (inactive).
Turning to NNT (UniProt Q13423), the log2 fold change was -0.019 (inactive).
With ORC5 (UniProt O43913), the log2 fold change was -0.008 (inactive).
With MYO1D (UniProt O94832), the log2 fold change is -0.009 (inactive).
As to OTUD7B (UniProt Q6GQQ9), the log2 fold change is -0.019 (inactive).
Consider NUF2 (UniProt Q9BZD4), for which the log2 fold change is 0.027 (inactive).
For the target PBK (UniProt Q96KB5), the log2 fold change is 0.015 (inactive).
On to NUDT4 (UniProt Q9NZJ9), for which the log2 fold change was 0.003 (inactive).
As for MYD88 isoform 6 (UniProt Q99836), the log2 fold change was -0.028 (inactive).
Same read-out and setting: with MRPL53 (UniProt Q96EL3) the figure was 0.011 (inactive).
In the case of MTMR6 (UniProt Q9Y217), the log2 fold change was 0.006 (inactive).
On the same count and under the same terms, with NELFCD (UniProt Q8IXH7) the figure was 0.013 (inactive).
For NPLOC4 isoform 2 (UniProt Q8TAT6), the log2 fold change was -0.009 (inactive).
In the case of NCOR2 (UniProt C9J0Q5), the log2 fold change is 0.022 (inactive).
Still for that read-out and setting: the figure for NUDT5 (UniProt Q9UKK9) is -0.002 (inactive).
Still for that read-out and setting: with NMT1 (UniProt P30419) the figure was -0.009 (inactive); with PARD3 (UniProt Q8TEW0), 0.006 (inactive).

Compound in another assay: CC1=C(C=C(C=C1)NC(=O)C2=CC(=CC=C2)C(C)(C)C#N)NC3=CC4=C(C=C3)N=CN(C4=O)C
The assay is described as above. An outline of the steps: as §1
Turning to NUP93 (UniProt Q8N1F7), the log2 fold change is -0.029 (inactive).
PANK4 (UniProt Q9NVE7): the log2 fold change was -0.001 (inactive).
For the target NIPSNAP3A (UniProt Q9UFN0), the log2 fold change was 0.004 (inactive).
Still for that read-out and setting: the figure for OSBP2 (UniProt Q969R2) is 0.051 (inactive).
On the same count and under the same terms, with MTCH2 (UniProt Q9Y6C9) the figure was 0.043 (inactive); with NUP160 (UniProt Q12769), 0.012 (inactive).
NEK7 (UniProt Q8TDX7): the log2 fold change was -0.043 (inactive).
As for NLRP2 (UniProt Q9NX02), the log2 fold change is 0.003 (inactive).
Take NUMB (UniProt P49757): the log2 fold change is 0.081 (inactive).
With NEK9 (UniProt Q8TD19), the log2 fold change is 0.012 (inactive).
With MSH6 (UniProt P52701), the log2 fold change was -0.002 (inactive).
Same read-out and setting: the figure for NIFK (UniProt Q9BYG3) is -0.005 (inactive).
Turning to OGFOD2 (UniProt Q6N063), the log2 fold change was -0.04 (inactive).
Regarding NFATC1 (UniProt O95644), the log2 fold change was 0.094 (inactive).
With NFIC (UniProt P08651), the log2 fold change was 0.049 (inactive).
Consider OARD1 (UniProt Q9Y530), for which the log2 fold change was 0.032 (inactive).
Consider NOB1 (UniProt Q9ULX3), for which the log2 fold change was 0.03 (inactive).
For the target NARS2 (UniProt Q96I59), the log2 fold change is -0.007 (inactive).
As to NUP188 (UniProt Q5SRE5), the log2 fold change was -0.04 (inactive).
Take NFKBIE (UniProt O00221): the log2 fold change was 0.027 (inactive).
Still for that read-out and setting: with NNT (UniProt Q13423) the figure was -0.007 (inactive); with ORC5 (UniProt O43913), 0.012 (inactive).
For MYO1D (UniProt O94832), the log2 fold change was -0.014 (inactive).
Take OTUD7B (UniProt Q6GQQ9): the log2 fold change is 0.239 (active).
Consider NUF2 (UniProt Q9BZD4), for which the log2 fold change is -0.011 (inactive).
For the target PBK (UniProt Q96KB5), the log2 fold change is 0.006 (inactive).
NUDT4 (UniProt Q9NZJ9): the log2 fold change was -0.105 (inactive).
MYD88 isoform 6 (UniProt Q99836): the log2 fold change was -0.009 (inactive).
For the target MRPL53 (UniProt Q96EL3), the log2 fold change is 0.042 (inactive).
On the same count and under the same terms, with MTMR6 (UniProt Q9Y217) the figure was 0.121 (inactive); with NELFCD (UniProt Q8IXH7), 0.011 (inactive); with NPLOC4 isoform 2 (UniProt Q8TAT6), 0.062 (inactive).
As for NCOR2 (UniProt C9J0Q5), the log2 fold change is -0.064 (inactive).
NUDT5 (UniProt Q9UKK9): the log2 fold change is 0.006 (inactive).
Turning to NMT1 (UniProt P30419), the log2 fold change was -0.01 (inactive).
With PARD3 (UniProt Q8TEW0), the log2 fold change was 0.116 (inactive).

For the origin of these results see the supplement of paper PMC10849652.
